Laboratory results as given in the supplement of paper PMC11732987, “Enantioselective OTUD7B fragment discovery through chemoproteomics screening and high-throughput optimisation” (Communications Chemistry, 2025).
Values without a mark were called inactive.

Columns and labels:
Assay in all cases: log2 ratio of Biotin-Ahx-Ub-VS probe labelling (fragment/DMSO); higher = less target engagement (more negative = stronger competition), active = hit call of the paper (q ≤ 0.05, log2 ratio ≤ -1)
Conditions in all cases: compound concentration: 200 uM; treatment time: 3 h
ALG13 = target: T1, ALG13 (UniProt Q9NP73)
T1 sequence (whole entry): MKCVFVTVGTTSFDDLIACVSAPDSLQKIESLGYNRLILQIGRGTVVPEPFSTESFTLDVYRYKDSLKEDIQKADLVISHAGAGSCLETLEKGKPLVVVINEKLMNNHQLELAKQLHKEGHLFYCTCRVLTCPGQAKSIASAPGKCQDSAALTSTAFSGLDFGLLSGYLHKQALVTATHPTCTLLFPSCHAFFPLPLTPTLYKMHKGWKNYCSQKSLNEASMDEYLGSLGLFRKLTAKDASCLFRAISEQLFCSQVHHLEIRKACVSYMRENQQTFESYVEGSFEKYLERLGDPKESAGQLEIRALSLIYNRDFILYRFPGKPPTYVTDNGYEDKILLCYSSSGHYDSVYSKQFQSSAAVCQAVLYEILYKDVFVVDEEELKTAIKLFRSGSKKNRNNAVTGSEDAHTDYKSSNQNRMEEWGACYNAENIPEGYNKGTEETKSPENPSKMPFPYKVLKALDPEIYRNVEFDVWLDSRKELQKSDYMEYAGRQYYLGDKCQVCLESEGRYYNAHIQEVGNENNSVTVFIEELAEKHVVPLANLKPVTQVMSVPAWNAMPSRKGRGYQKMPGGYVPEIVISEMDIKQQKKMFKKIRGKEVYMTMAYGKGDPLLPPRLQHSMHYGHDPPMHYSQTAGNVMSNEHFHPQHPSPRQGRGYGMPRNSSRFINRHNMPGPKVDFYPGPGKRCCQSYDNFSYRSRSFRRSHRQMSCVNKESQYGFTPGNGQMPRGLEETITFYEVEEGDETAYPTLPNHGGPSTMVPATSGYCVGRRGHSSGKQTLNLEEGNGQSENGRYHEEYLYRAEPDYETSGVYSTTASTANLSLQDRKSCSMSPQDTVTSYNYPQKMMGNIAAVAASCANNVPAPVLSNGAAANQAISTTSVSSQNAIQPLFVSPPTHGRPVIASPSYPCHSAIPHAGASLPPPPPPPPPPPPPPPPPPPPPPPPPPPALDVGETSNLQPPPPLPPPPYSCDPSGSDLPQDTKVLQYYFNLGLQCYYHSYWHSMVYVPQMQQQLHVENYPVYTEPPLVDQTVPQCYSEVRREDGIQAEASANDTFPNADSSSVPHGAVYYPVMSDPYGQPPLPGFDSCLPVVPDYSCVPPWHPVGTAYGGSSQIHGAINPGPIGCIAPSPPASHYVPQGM
Method in brief: (§1)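 Global-median-normalised Spectronaut label-free quantities were compared by unpaired t-test, and values are average log2 ratios of fragment over vehicle. Only proteins with ≥2 unique peptides were used. HEK293T lysate (495 µg per sample) was treated in triplicate with fragment at 200 µM or vehicle for 3 h and then with Biotin-Ahx-Ub-VS at 0.5 µM final for 1 h. Labelled DUBs were then NeutrAvidin-enriched, digested with LysC and trypsin, and run by diaPASEF LC-MS/MS.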

ATXN3 = ATXN3 (UniProt P54252)
Sequence of ATXN3 (P54252 whole entry): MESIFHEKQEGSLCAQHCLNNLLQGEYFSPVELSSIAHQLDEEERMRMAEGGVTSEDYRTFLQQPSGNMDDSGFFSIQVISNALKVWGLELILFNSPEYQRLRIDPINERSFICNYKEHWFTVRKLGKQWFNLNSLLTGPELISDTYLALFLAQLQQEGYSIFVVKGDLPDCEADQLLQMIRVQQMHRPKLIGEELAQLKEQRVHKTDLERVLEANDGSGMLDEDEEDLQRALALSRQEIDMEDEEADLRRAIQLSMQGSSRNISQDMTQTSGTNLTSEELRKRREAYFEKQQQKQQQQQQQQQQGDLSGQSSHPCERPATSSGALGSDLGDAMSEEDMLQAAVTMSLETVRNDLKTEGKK
Method in brief: as §1

BAP1 = target: T2, BAP1 (UniProt Q92560)
T2 sequence (whole entry): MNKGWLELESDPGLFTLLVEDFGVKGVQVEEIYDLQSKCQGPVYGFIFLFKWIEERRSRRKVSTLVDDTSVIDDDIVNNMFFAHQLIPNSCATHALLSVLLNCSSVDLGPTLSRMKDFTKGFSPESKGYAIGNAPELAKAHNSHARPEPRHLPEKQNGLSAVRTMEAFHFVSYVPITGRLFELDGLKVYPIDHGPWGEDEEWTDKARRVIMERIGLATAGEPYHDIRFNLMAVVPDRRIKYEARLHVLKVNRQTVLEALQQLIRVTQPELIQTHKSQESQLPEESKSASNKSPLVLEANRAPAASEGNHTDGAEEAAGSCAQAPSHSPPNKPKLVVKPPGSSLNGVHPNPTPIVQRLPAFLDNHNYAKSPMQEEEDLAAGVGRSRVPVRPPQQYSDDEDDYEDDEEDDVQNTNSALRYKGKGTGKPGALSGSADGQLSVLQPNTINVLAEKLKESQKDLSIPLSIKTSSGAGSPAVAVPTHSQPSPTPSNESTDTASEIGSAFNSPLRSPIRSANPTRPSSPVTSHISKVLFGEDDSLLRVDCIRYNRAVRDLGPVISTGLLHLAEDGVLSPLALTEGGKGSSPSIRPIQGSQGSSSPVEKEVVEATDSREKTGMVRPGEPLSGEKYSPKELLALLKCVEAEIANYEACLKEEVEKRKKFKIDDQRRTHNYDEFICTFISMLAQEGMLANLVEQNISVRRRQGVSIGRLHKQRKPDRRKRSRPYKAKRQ
Method in brief: as §1

EIF3F = EIF3F (UniProt O00303)
Sequence of EIF3F (O00303 whole entry): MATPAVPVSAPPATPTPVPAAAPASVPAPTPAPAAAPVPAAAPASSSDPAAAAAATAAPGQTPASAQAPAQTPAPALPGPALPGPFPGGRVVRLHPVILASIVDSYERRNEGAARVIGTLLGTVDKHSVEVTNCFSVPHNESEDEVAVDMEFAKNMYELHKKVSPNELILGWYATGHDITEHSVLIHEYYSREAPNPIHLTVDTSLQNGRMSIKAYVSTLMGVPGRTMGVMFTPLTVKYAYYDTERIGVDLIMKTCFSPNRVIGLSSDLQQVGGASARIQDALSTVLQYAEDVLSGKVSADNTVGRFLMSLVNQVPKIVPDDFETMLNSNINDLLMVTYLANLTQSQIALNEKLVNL
Method in brief: as §1

EIF3H = EIF3H (UniProt O15372)
Sequence of EIF3H (O15372 whole entry): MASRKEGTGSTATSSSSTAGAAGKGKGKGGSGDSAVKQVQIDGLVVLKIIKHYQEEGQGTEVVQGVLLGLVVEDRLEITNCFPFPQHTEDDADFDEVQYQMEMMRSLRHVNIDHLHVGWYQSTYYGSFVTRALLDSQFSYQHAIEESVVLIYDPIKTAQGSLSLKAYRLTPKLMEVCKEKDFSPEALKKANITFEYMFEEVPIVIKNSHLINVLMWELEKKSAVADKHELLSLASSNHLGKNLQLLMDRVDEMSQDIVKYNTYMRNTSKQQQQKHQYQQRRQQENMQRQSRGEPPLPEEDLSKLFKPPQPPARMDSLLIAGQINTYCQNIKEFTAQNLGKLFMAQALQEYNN
Method in brief: as §1

FAM105A = target: T3, FAM105A (UniProt Q9NUU6)
T3 sequence (whole entry): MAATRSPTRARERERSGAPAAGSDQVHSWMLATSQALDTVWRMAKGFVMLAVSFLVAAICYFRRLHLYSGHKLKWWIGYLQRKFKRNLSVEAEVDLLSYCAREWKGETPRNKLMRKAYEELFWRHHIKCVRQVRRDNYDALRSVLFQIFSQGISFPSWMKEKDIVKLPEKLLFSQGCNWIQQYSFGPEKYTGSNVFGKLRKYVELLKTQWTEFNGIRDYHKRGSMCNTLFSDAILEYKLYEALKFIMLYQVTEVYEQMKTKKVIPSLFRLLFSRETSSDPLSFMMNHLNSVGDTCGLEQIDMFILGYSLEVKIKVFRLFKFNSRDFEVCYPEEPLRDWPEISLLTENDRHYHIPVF
Method in brief: as §1

OTUB1 = OTUB1 (UniProt Q96FW1)
Sequence of OTUB1 (Q96FW1 whole entry): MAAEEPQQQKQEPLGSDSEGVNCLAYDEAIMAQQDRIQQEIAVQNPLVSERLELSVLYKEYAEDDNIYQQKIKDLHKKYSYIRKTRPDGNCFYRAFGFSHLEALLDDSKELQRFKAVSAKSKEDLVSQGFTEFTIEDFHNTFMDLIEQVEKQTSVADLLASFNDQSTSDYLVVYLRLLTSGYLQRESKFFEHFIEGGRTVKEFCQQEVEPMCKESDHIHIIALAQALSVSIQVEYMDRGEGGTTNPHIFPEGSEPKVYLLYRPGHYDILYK
Method in brief: as §1

OTUD4 = target: T4, OTUD4 (UniProt Q01804)
T4 sequence (whole entry): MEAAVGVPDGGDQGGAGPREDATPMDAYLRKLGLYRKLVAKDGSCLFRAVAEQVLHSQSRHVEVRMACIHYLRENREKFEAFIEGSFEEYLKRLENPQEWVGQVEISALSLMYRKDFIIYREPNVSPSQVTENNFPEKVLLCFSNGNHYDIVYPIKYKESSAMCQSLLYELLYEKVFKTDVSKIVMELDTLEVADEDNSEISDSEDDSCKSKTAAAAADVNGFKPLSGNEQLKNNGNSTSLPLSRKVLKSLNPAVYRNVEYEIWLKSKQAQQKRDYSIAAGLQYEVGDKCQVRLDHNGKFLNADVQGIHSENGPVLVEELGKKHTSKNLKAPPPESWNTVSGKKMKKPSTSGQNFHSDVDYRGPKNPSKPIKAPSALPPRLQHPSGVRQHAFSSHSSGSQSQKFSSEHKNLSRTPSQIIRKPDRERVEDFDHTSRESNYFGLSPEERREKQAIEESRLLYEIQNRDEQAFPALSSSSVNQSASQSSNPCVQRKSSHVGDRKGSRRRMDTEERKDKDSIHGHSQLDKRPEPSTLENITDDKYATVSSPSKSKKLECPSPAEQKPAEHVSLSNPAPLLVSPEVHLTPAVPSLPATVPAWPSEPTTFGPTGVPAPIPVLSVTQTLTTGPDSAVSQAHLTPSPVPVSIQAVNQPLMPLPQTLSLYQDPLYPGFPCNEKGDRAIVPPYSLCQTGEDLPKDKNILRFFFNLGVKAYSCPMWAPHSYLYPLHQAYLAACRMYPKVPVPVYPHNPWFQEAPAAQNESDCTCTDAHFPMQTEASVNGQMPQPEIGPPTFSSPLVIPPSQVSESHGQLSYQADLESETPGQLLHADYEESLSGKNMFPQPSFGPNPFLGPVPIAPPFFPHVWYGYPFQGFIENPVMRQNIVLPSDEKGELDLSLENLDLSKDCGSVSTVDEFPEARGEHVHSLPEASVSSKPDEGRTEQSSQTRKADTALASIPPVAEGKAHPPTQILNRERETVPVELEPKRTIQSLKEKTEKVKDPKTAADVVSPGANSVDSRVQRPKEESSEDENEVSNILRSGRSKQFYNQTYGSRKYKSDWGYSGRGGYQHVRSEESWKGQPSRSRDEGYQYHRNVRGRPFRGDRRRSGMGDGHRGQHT
Method in brief: as §1

OTUD5 = target: T5, OTUD5 (UniProt Q96G74)
T5 sequence (whole entry): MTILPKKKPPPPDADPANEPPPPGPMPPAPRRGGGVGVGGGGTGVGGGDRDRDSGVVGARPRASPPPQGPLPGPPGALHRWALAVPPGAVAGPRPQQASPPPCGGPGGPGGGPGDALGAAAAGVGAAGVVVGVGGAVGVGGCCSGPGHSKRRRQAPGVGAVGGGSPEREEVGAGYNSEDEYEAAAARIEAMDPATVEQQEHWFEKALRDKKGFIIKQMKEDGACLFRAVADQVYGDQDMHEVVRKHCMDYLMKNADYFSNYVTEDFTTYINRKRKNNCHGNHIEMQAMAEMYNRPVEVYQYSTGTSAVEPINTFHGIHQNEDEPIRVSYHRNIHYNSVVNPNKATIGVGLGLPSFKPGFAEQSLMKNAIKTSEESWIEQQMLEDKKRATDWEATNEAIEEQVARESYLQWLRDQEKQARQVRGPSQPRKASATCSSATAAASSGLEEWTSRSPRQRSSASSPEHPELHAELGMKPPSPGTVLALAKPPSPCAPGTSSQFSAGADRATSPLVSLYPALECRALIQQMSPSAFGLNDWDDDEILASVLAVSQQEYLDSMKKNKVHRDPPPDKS
Method in brief: as §1

**Q.** With `CN(CCC(O)c1ccc(Br)cc1)C(=O)CCl` (centres undefined) as the compound, how does the “log2 ratio of Biotin-Ahx-Ub-VS probe labelling” value (“log2 ratio” below) (ALG13) read?
**A.** Its value is -0.222.

**Q.** What about the “log2 ratio” value (ATXN3) of the same compound?
**A.** The value was -0.473.

**Q.** And the “log2 ratio” value (BAP1)?
**A.** The value was -2.04 (active).

**Q.** What about the “log2 ratio” value (EIF3F) of the same compound?
**A.** Its value is -0.372.

**Q.** What about the “log2 ratio” value (EIF3H) of the same compound?
**A.** The value was 0.178.

**Q.** And the “log2 ratio” value (FAM105A)?
**A.** Its value is 0.138.

**Q.** And the “log2 ratio” value (OTUB1)?
**A.** The value was -0.231.

**Q.** What about the “log2 ratio” value (OTUD4) of the same compound?
**A.** The value was -0.192.

**Q.** And the “log2 ratio” value (OTUD5)?
**A.** Its value is -0.354.
